Laboratory results from a collection of fitness landscapes (doi:10.1016/j.celrep.2020.107928).
In all, about 81,000 sequences were measured (“one-hybrid fitness for binding parS DNA”: median about -0.17, highest 2% from about 0.51 on). Many of the other results were omitted from the sample, so the highest values are more common in it than they were.

B1: Caulobacter ParB omega fusion; a variant is named by its letters at X, in order, B8GW30 (parent)
chain: MESVVVGEPGMSEGRRGLGRGLSALLGEVDAAPAQAPGEQLGGSREAPIEILQRNPDQPRRTFREEDLEDLSNSIREKGVLQPILVRPSPDTAGEYQIVAGERAWRAAQRAGLKTVPIMVRELDDLAVLEIGIIENVQRADLNVLEEALSYKVLMEKFERTQENIAQTIGKSXSHVANXMRLLXLPDEVQSYLVSGELTAXHARAIAAAADPVALAKQIIEGGLSVRETEALARKAPNLSAGKSKGGRPPRVKDTDTQALESDLSSVLGLDVSIDHRGSTGTLTITYATLEQLDDLCNRLTRGI

Variants of: B1
Assay: one-hybrid fitness for binding parS DNA (scaled: cognate 1, non-cognate 0); higher = stronger binding
Settings: with parS DNA site
Method in brief: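 On M9-minus-histidine containing 0.1 mM IPTG and 5 mM 3-AT, E. coli USO cells with a HIS3 reporter, site 19 bp from the promoter, grew 48 hours at 37°C to select Caulobacter ParB libraries randomised at four specificity codons. Plasmids from before and after were Illumina-sequenced, with three replicate libraries pooled and variants under 10 reads left out. Fitness is the log change in variant-to-wild-type read ratio, rescaled against cognate and non-cognate.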
For TVTE, the “one-hybrid fitness for binding parS DNA” value was ≤ 0.2.
For HTAD, the “one-hybrid fitness for binding parS DNA” value was ≤ 0.2.
With AGDD the “one-hybrid fitness for binding parS DNA” value was ≤ 0.2.
In the case of KANA, the “one-hybrid fitness for binding parS DNA” value is reported as ≤ 0.2.
In the case of WSQY, the “one-hybrid fitness for binding parS DNA” value is reported as ≤ 0.2.
With NLNG the “one-hybrid fitness for binding parS DNA” value was ≤ 0.2.
In the case of DWLT, the “one-hybrid fitness for binding parS DNA” value is reported as ≤ 0.2.
With RAFY the “one-hybrid fitness for binding parS DNA” value was 0.499.
In the case of RAFG, the “one-hybrid fitness for binding parS DNA” value is reported as 0.978.
With RAAG the “one-hybrid fitness for binding parS DNA” value was 1.
RAAN was tested, and the “one-hybrid fitness for binding parS DNA” value was 0.448.
With RAAP the “one-hybrid fitness for binding parS DNA” value was ≤ 0.2.
RAFR was tested, and the “one-hybrid fitness for binding parS DNA” value was ≤ 0.2.
For KYLA, the “one-hybrid fitness for binding parS DNA” value was ≤ 0.2.
For TKWY, the “one-hybrid fitness for binding parS DNA” value was ≤ 0.2.
For KNQS, the “one-hybrid fitness for binding parS DNA” value was ≤ 0.2.
CSRV was tested, and the “one-hybrid fitness for binding parS DNA” value was ≤ 0.2.
In the case of ATTE, the “one-hybrid fitness for binding parS DNA” value is reported as ≤ 0.2.
With WMPS the “one-hybrid fitness for binding parS DNA” value was ≤ 0.2.
In the case of CPLP, the “one-hybrid fitness for binding parS DNA” value is reported as ≤ 0.2.
For GALY, the “one-hybrid fitness for binding parS DNA” value was ≤ 0.2.
NGLG was tested, and the “one-hybrid fitness for binding parS DNA” value was ≤ 0.2.
For RQQC, the “one-hybrid fitness for binding parS DNA” value was 0.951.
In the case of RQHC, the “one-hybrid fitness for binding parS DNA” value is reported as 0.946.
RQQK was tested, and the “one-hybrid fitness for binding parS DNA” value was ≤ 0.2.
For RQGC, the “one-hybrid fitness for binding parS DNA” value was 0.916.
With RQSY the “one-hybrid fitness for binding parS DNA” value was 0.465.
With RQGM the “one-hybrid fitness for binding parS DNA” value was 0.287.
With RQHM the “one-hybrid fitness for binding parS DNA” value was 0.325.
In the case of RQGK, the “one-hybrid fitness for binding parS DNA” value is reported as ≤ 0.2.
For RQSC, the “one-hybrid fitness for binding parS DNA” value was 0.968.
With RQQQ the “one-hybrid fitness for binding parS DNA” value was ≤ 0.2.
In the case of RQSQ, the “one-hybrid fitness for binding parS DNA” value is reported as ≤ 0.2.
For RQHR, the “one-hybrid fitness for binding parS DNA” value was ≤ 0.2.
With KYCL the “one-hybrid fitness for binding parS DNA” value was ≤ 0.2.
In the case of AFDN, the “one-hybrid fitness for binding parS DNA” value is reported as ≤ 0.2.
GKGS was tested, and the “one-hybrid fitness for binding parS DNA” value was ≤ 0.2.
For WSNM, the “one-hybrid fitness for binding parS DNA” value was ≤ 0.2.
In the case of GTTW, the “one-hybrid fitness for binding parS DNA” value is reported as ≤ 0.2.
ACNL was tested, and the “one-hybrid fitness for binding parS DNA” value was ≤ 0.2.
For CRNF, the “one-hybrid fitness for binding parS DNA” value was ≤ 0.2.
For SNIR, the “one-hybrid fitness for binding parS DNA” value was ≤ 0.2.
RQCK was tested, and the “one-hybrid fitness for binding parS DNA” value was ≤ 0.2.
In the case of RQRY, the “one-hybrid fitness for binding parS DNA” value is reported as 0.504.
RQCC was tested, and the “one-hybrid fitness for binding parS DNA” value was 0.874.
For RQLY, the “one-hybrid fitness for binding parS DNA” value was 0.442.
In the case of RQLQ, the “one-hybrid fitness for binding parS DNA” value is reported as ≤ 0.2.
In the case of RQLC, the “one-hybrid fitness for binding parS DNA” value is reported as 0.952.
For RQRC, the “one-hybrid fitness for binding parS DNA” value was 0.943.
For RQCQ, the “one-hybrid fitness for binding parS DNA” value was ≤ 0.2.
For RQYR, the “one-hybrid fitness for binding parS DNA” value was ≤ 0.2.
In the case of RQYC, the “one-hybrid fitness for binding parS DNA” value is reported as 0.94.
With RQRF the “one-hybrid fitness for binding parS DNA” value was 0.247.
For RQYF, the “one-hybrid fitness for binding parS DNA” value was 0.256.
With VAQC the “one-hybrid fitness for binding parS DNA” value was ≤ 0.2.
FEDR was tested, and the “one-hybrid fitness for binding parS DNA” value was ≤ 0.2.
In the case of QQVS, the “one-hybrid fitness for binding parS DNA” value is reported as ≤ 0.2.
With VEHM the “one-hybrid fitness for binding parS DNA” value was ≤ 0.2.
With CAAW the “one-hybrid fitness for binding parS DNA” value was ≤ 0.2.
In the case of APPF, the “one-hybrid fitness for binding parS DNA” value is reported as ≤ 0.2.
For YVRD, the “one-hybrid fitness for binding parS DNA” value was ≤ 0.2.
For RQWD, the “one-hybrid fitness for binding parS DNA” value was ≤ 0.2.
For RQWC, the “one-hybrid fitness for binding parS DNA” value was 0.797.
RQWN was tested, and the “one-hybrid fitness for binding parS DNA” value was 0.286.
For CVQT, the “one-hybrid fitness for binding parS DNA” value was ≤ 0.2.
RFAH was tested, and the “one-hybrid fitness for binding parS DNA” value was ≤ 0.2.
In the case of RFFP, the “one-hybrid fitness for binding parS DNA” value is reported as ≤ 0.2.
RFFS was tested, and the “one-hybrid fitness for binding parS DNA” value was 0.841.
For RFAS, the “one-hybrid fitness for binding parS DNA” value was 0.976.
For RFFD, the “one-hybrid fitness for binding parS DNA” value was ≤ 0.2.
With RFAD the “one-hybrid fitness for binding parS DNA” value was ≤ 0.2.
In the case of LQNH, the “one-hybrid fitness for binding parS DNA” value is reported as ≤ 0.2.
With TREM the “one-hybrid fitness for binding parS DNA” value was ≤ 0.2.
In the case of DHQQ, the “one-hybrid fitness for binding parS DNA” value is reported as ≤ 0.2.
In the case of STCC, the “one-hybrid fitness for binding parS DNA” value is reported as ≤ 0.2.
With RSCQ the “one-hybrid fitness for binding parS DNA” value was ≤ 0.2.
For RICG, the “one-hybrid fitness for binding parS DNA” value was 0.976.
For RICQ, the “one-hybrid fitness for binding parS DNA” value was 0.256.
In the case of RTCQ, the “one-hybrid fitness for binding parS DNA” value is reported as ≤ 0.2.
RMCN was tested, and the “one-hybrid fitness for binding parS DNA” value was 0.389.
RICY was tested, and the “one-hybrid fitness for binding parS DNA” value was 0.492.
RMCH was tested, and the “one-hybrid fitness for binding parS DNA” value was 0.262.
In the case of RDCG, the “one-hybrid fitness for binding parS DNA” value is reported as ≤ 0.2.
For RMCG, the “one-hybrid fitness for binding parS DNA” value was 1.04.
In the case of RTCG, the “one-hybrid fitness for binding parS DNA” value is reported as 0.999.
For RTCK, the “one-hybrid fitness for binding parS DNA” value was ≤ 0.2.
RSCG was tested, and the “one-hybrid fitness for binding parS DNA” value was 0.966.
For ECVT, the “one-hybrid fitness for binding parS DNA” value was ≤ 0.2.
In the case of WSQP, the “one-hybrid fitness for binding parS DNA” value is reported as ≤ 0.2.
With VYQR the “one-hybrid fitness for binding parS DNA” value was ≤ 0.2.
In the case of KDPE, the “one-hybrid fitness for binding parS DNA” value is reported as ≤ 0.2.
With DISI the “one-hybrid fitness for binding parS DNA” value was ≤ 0.2.
In the case of KTLW, the “one-hybrid fitness for binding parS DNA” value is reported as ≤ 0.2.
In the case of RECG, the “one-hybrid fitness for binding parS DNA” value is reported as 0.221.
With RLCF the “one-hybrid fitness for binding parS DNA” value was 0.27.
For RLCG, the “one-hybrid fitness for binding parS DNA” value was 1.
In the case of RPCG, the “one-hybrid fitness for binding parS DNA” value is reported as ≤ 0.2.
In the case of RLCM, the “one-hybrid fitness for binding parS DNA” value is reported as 0.342.
RCCG was tested, and the “one-hybrid fitness for binding parS DNA” value was 1.03.
PASK was tested, and the “one-hybrid fitness for binding parS DNA” value was ≤ 0.2.
With CNGG the “one-hybrid fitness for binding parS DNA” value was ≤ 0.2.
With SRGF the “one-hybrid fitness for binding parS DNA” value was ≤ 0.2.
For AQNP, the “one-hybrid fitness for binding parS DNA” value was ≤ 0.2.
In the case of TPWY, the “one-hybrid fitness for binding parS DNA” value is reported as ≤ 0.2.
With KCYT the “one-hybrid fitness for binding parS DNA” value was ≤ 0.2.
VISS was tested, and the “one-hybrid fitness for binding parS DNA” value was ≤ 0.2.
In the case of QETP, the “one-hybrid fitness for binding parS DNA” value is reported as ≤ 0.2.
For PTTA, the “one-hybrid fitness for binding parS DNA” value was ≤ 0.2.
With DTNY the “one-hybrid fitness for binding parS DNA” value was ≤ 0.2.
RYMG was tested, and the “one-hybrid fitness for binding parS DNA” value was 0.971.
For RYMS, the “one-hybrid fitness for binding parS DNA” value was 0.963.
In the case of RYMC, the “one-hybrid fitness for binding parS DNA” value is reported as 0.994.
RYMP was tested, and the “one-hybrid fitness for binding parS DNA” value was ≤ 0.2.
With RYMQ the “one-hybrid fitness for binding parS DNA” value was ≤ 0.2.
With RYMH the “one-hybrid fitness for binding parS DNA” value was ≤ 0.2.
In the case of RYMN, the “one-hybrid fitness for binding parS DNA” value is reported as 0.395.
In the case of RYMT, the “one-hybrid fitness for binding parS DNA” value is reported as 0.887.
In the case of RYMK, the “one-hybrid fitness for binding parS DNA” value is reported as ≤ 0.2.
For RYMD, the “one-hybrid fitness for binding parS DNA” value was ≤ 0.2.
RYML was tested, and the “one-hybrid fitness for binding parS DNA” value was ≤ 0.2.
For RYMR, the “one-hybrid fitness for binding parS DNA” value was ≤ 0.2.
For LCMG, the “one-hybrid fitness for binding parS DNA” value was ≤ 0.2.
For NWQY, the “one-hybrid fitness for binding parS DNA” value was ≤ 0.2.
With NQMR the “one-hybrid fitness for binding parS DNA” value was ≤ 0.2.
In the case of DFGS, the “one-hybrid fitness for binding parS DNA” value is reported as ≤ 0.2.
For NLVV, the “one-hybrid fitness for binding parS DNA” value was ≤ 0.2.
With TGGR the “one-hybrid fitness for binding parS DNA” value was ≤ 0.2.
For HAMN, the “one-hybrid fitness for binding parS DNA” value was ≤ 0.2.
In the case of WKPV, the “one-hybrid fitness for binding parS DNA” value is reported as ≤ 0.2.
In the case of DGVM, the “one-hybrid fitness for binding parS DNA” value is reported as ≤ 0.2.
For RPCN, the “one-hybrid fitness for binding parS DNA” value was ≤ 0.2.
In the case of APGA, the “one-hybrid fitness for binding parS DNA” value is reported as ≤ 0.2.
LMVR was tested, and the “one-hybrid fitness for binding parS DNA” value was ≤ 0.2.
EFNL was tested, and the “one-hybrid fitness for binding parS DNA” value was ≤ 0.2.
WIWS was tested, and the “one-hybrid fitness for binding parS DNA” value was ≤ 0.2.
RPCC was tested, and the “one-hybrid fitness for binding parS DNA” value was ≤ 0.2.
In the case of RSCD, the “one-hybrid fitness for binding parS DNA” value is reported as ≤ 0.2.
RDCC was tested, and the “one-hybrid fitness for binding parS DNA” value was ≤ 0.2.
RSCP was tested, and the “one-hybrid fitness for binding parS DNA” value was ≤ 0.2.
RCCC was tested, and the “one-hybrid fitness for binding parS DNA” value was 0.959.
RSCC was tested, and the “one-hybrid fitness for binding parS DNA” value was 0.915.
In the case of RRPF, the “one-hybrid fitness for binding parS DNA” value is reported as ≤ 0.2.
RRPG was tested, and the “one-hybrid fitness for binding parS DNA” value was 0.891.
In the case of RRIG, the “one-hybrid fitness for binding parS DNA” value is reported as 0.908.
For RRIP, the “one-hybrid fitness for binding parS DNA” value was ≤ 0.2.
With RRPQ the “one-hybrid fitness for binding parS DNA” value was ≤ 0.2.
RRIM was tested, and the “one-hybrid fitness for binding parS DNA” value was ≤ 0.2.
In the case of TAAL, the “one-hybrid fitness for binding parS DNA” value is reported as ≤ 0.2.
In the case of KHMS, the “one-hybrid fitness for binding parS DNA” value is reported as ≤ 0.2.
RYTP was tested, and the “one-hybrid fitness for binding parS DNA” value was ≤ 0.2.
For RYTY, the “one-hybrid fitness for binding parS DNA” value was 0.429.
RYTR was tested, and the “one-hybrid fitness for binding parS DNA” value was ≤ 0.2.
For RYTD, the “one-hybrid fitness for binding parS DNA” value was ≤ 0.2.
